Source: paper PMC11006913

Key:
Assay in all cases: PBM; 200 nM protein, PBS
Details in all cases: dsDNA, one strand shown
MSX2 [1] = molecular target: MSX2 (Homo sapiens, UniProt P35548 130-214)
MSX2 [2] = molecular target: MSX2 (Homo sapiens, UniProt P35548 130-214, F161Y)
HOXC10 = HOXC10 (Homo sapiens, UniProt Q9NYD6 254-340, K271E)
ALX3 [3] = molecular target: ALX3 (Homo sapiens, UniProt O95076 139-225)
NKX2-4 = molecular target: T1, NKX2-4 (Homo sapiens, UniProt Q9H2Z4 175-261, R246Q)
T1 sequence: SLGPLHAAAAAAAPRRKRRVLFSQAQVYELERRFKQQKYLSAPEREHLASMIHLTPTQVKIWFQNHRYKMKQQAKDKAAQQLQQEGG

PROP1 [4] = molecular target: PROP1 (Homo sapiens, UniProt O75360 56-141)
PROP1 [5] = molecular target: PROP1 (Homo sapiens, UniProt O75360 56-141, R99H)
PROP1 [6] = molecular target: PROP1 (Homo sapiens, UniProt O75360 56-141, F88S)
PAX4 = molecular target: T2, PAX4 (Homo sapiens, UniProt O43316 9-242, F177Y)
T2 sequence: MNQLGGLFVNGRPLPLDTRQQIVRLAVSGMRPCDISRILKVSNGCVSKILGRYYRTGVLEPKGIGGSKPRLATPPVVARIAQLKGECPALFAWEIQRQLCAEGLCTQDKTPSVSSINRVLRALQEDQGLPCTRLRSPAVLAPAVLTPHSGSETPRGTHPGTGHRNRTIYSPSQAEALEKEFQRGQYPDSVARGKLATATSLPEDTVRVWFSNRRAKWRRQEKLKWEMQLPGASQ

VAX1 [7] = molecular target: VAX1 (Homo sapiens, UniProt Q5SQQ9 86-172)
VAX1 [8] = molecular target: VAX1 (Homo sapiens, UniProt Q5SQQ9 86-172, T142I)
VAX1 [9] = molecular target: VAX1 (Homo sapiens, UniProt Q5SQQ9 86-172, K157R)
ALX3 [10] = molecular target: ALX3 (Homo sapiens, UniProt O95076 139-225, N203S)
ALX3 (Homo sapiens, UniProt O95076 139-225, N203S), sequence (O95076 139-225 N203S): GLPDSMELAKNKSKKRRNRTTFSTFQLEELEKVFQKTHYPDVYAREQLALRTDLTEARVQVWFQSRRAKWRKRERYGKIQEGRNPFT

PROP1 (Homo sapiens, UniProt O75360 56-141, R99H), sequence (O75360 56-141 R99H): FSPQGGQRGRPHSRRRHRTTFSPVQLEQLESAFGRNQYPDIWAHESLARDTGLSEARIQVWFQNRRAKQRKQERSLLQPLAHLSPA
MSX2 (Homo sapiens, UniProt P35548 130-214), sequence (P35548 130-214): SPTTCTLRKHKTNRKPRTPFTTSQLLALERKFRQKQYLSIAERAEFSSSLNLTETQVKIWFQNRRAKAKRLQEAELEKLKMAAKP
ALX3 (Homo sapiens, UniProt O95076 139-225), sequence (O95076 139-225): as the sequence (O95076 139-225 N203S) above, with S65N counted along it
MSX2 (Homo sapiens, UniProt P35548 130-214, F161Y), sequence (P35548 130-214 F161Y): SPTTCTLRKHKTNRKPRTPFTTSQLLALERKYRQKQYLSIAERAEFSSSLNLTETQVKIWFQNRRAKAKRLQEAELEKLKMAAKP
PROP1 (Homo sapiens, UniProt O75360 56-141), sequence (O75360 56-141): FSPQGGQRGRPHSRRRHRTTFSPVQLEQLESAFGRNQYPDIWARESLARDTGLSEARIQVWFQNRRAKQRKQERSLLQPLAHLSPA
PROP1 (Homo sapiens, UniProt O75360 56-141, F88S), sequence (O75360 56-141 F88S): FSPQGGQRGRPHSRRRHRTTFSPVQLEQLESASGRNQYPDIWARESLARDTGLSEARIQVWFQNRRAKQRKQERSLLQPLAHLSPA
HOXC10, sequence (Q9NYD6 254-340 K271E): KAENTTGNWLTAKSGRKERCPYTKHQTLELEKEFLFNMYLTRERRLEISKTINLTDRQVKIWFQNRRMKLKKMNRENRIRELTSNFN
VAX1 (Homo sapiens, UniProt Q5SQQ9 86-172, K157R), sequence (Q5SQQ9 86-172 K157R): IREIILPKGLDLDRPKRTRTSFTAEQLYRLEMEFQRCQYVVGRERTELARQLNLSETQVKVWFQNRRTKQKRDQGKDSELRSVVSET
VAX1 (Homo sapiens, UniProt Q5SQQ9 86-172, T142I), sequence (Q5SQQ9 86-172 T142I): as the sequence (Q5SQQ9 86-172 K157R) above, with T57I, R72K counted along it
VAX1 (Homo sapiens, UniProt Q5SQQ9 86-172), sequence (Q5SQQ9 86-172): as the sequence (Q5SQQ9 86-172 K157R) above, with R72K counted along it

## ATTTGTCC
MSX2 [1]
  binding signal: 11.1 upbm affinity estimate (log intensity, higher = more binding, comparable within an allelic series)
MSX2 [2]
  binding signal: 11 upbm affinity estimate (log intensity, higher = more binding, comparable within an allelic series)

## CAATCCGA
MSX2 [1]
  binding signal: 10.8 upbm affinity estimate (log intensity, higher = more binding, comparable within an allelic series)
MSX2 [2]
  binding signal: 10.8 upbm affinity estimate (log intensity, higher = more binding, comparable within an allelic series)

## GACCATTA
MSX2 [1]
  binding signal: 11.8 upbm affinity estimate (log intensity, higher = more binding, comparable within an allelic series)
MSX2 [2]
  binding signal: 11.7 upbm affinity estimate (log intensity, higher = more binding, comparable within an allelic series)

## GTCATCTA
MSX2 [1]
  binding signal: 10.5 upbm affinity estimate (log intensity, higher = more binding, comparable within an allelic series)
MSX2 [2]
  binding signal: 10.4 upbm affinity estimate (log intensity, higher = more binding, comparable within an allelic series)

## AAACGATG
MSX2 [1]
  binding signal: 10.6 upbm affinity estimate (log intensity, higher = more binding, comparable within an allelic series)

## CAAATTCA
MSX2 [1]
  binding signal: 10.9 upbm affinity estimate (log intensity, higher = more binding, comparable within an allelic series)
MSX2 [2]
  binding signal: 10.7 upbm affinity estimate (log intensity, higher = more binding, comparable within an allelic series)

## ATTTTTGG
MSX2 [1]
  binding signal: 10.7 upbm affinity estimate (log intensity, higher = more binding, comparable within an allelic series)
MSX2 [2]
  binding signal: 10.6 upbm affinity estimate (log intensity, higher = more binding, comparable within an allelic series)

## ATCAATCC
MSX2 [1]
  binding signal: 11.1 upbm affinity estimate (log intensity, higher = more binding, comparable within an allelic series)
MSX2 [2]
  binding signal: 11.1 upbm affinity estimate (log intensity, higher = more binding, comparable within an allelic series)

## ATCAAAAT
MSX2 [1]
  binding signal: 11.2 upbm affinity estimate (log intensity, higher = more binding, comparable within an allelic series)
MSX2 [2]
  binding signal: 11.1 upbm affinity estimate (log intensity, higher = more binding, comparable within an allelic series)

## CTCAATCC
MSX2 [1]
  binding signal: 10.8 upbm affinity estimate (log intensity, higher = more binding, comparable within an allelic series)
MSX2 [2]
  binding signal: 10.7 upbm affinity estimate (log intensity, higher = more binding, comparable within an allelic series)

## ATCATCGG
MSX2 [1]
  binding signal: 10.9 upbm affinity estimate (log intensity, higher = more binding, comparable within an allelic series)
MSX2 [2]
  binding signal: 10.8 upbm affinity estimate (log intensity, higher = more binding, comparable within an allelic series)

## CATAAATG
HOXC10
  binding signal: 11.2 upbm affinity estimate (log intensity, higher = more binding, comparable within an allelic series)

## CATATTGA
ALX3 [3]
  binding signal: 9.37 upbm affinity estimate (log intensity, higher = more binding, comparable within an allelic series)

## CAAATAAG
MSX2 [1]
  binding signal: 11.1 upbm affinity estimate (log intensity, higher = more binding, comparable within an allelic series)
MSX2 [2]
  binding signal: 10.9 upbm affinity estimate (log intensity, higher = more binding, comparable within an allelic series)

## AAAATCGT
MSX2 [1]
  binding signal: 11 upbm affinity estimate (log intensity, higher = more binding, comparable within an allelic series)
MSX2 [2]
  binding signal: 10.9 upbm affinity estimate (log intensity, higher = more binding, comparable within an allelic series)

## ATTTCTAA
MSX2 [1]
  binding signal: 11.2 upbm affinity estimate (log intensity, higher = more binding, comparable within an allelic series)
MSX2 [2]
  binding signal: 11 upbm affinity estimate (log intensity, higher = more binding, comparable within an allelic series)

## GCGATATA
MSX2 [1]
  binding signal: 10.6 upbm affinity estimate (log intensity, higher = more binding, comparable within an allelic series)
MSX2 [2]
  binding signal: 10.5 upbm affinity estimate (log intensity, higher = more binding, comparable within an allelic series)

## ATTGCCAC
MSX2 [1]
  binding signal: 11 upbm affinity estimate (log intensity, higher = more binding, comparable within an allelic series)
MSX2 [2]
  binding signal: 11 upbm affinity estimate (log intensity, higher = more binding, comparable within an allelic series)

## ACTATTAT
ALX3 [3]
  binding signal: 10.4 upbm affinity estimate (log intensity, higher = more binding, comparable within an allelic series)

## ATTACTTC
MSX2 [1]
  binding signal: 11.6 upbm affinity estimate (log intensity, higher = more binding, comparable within an allelic series)
MSX2 [2]
  binding signal: 11.5 upbm affinity estimate (log intensity, higher = more binding, comparable within an allelic series)

## AATCAGGC
MSX2 [1]
  binding signal: 11.4 upbm affinity estimate (log intensity, higher = more binding, comparable within an allelic series)
MSX2 [2]
  binding signal: 11.2 upbm affinity estimate (log intensity, higher = more binding, comparable within an allelic series)

## ACTCTTGA
NKX2-4
  binding signal: 12.9 upbm affinity estimate (log intensity, higher = more binding, comparable within an allelic series)

## TCCAATCA
PROP1 [4]
  binding signal: 8.66 upbm affinity estimate (log intensity, higher = more binding, comparable within an allelic series)
PROP1 [5]
  binding signal: 8.18 upbm affinity estimate (log intensity, higher = more binding, comparable within an allelic series)
PROP1 [6]
  binding signal: 7.02 upbm affinity estimate (log intensity, higher = more binding, comparable within an allelic series)

## ATCATATA
PAX4
  binding signal: 10.6 upbm affinity estimate (log intensity, higher = more binding, comparable within an allelic series)

## AAGAATAT
PROP1 [4]
  binding signal: 8.06 upbm affinity estimate (log intensity, higher = more binding, comparable within an allelic series)

## CCAAACAA
ALX3 [3]
  binding signal: 8.78 upbm affinity estimate (log intensity, higher = more binding, comparable within an allelic series)

## ACCGAGAG
PROP1 [4]
  binding signal: 6.71 upbm affinity estimate (log intensity, higher = more binding, comparable within an allelic series)
PROP1 [5]
  binding signal: 6.74 upbm affinity estimate (log intensity, higher = more binding, comparable within an allelic series)
PROP1 [6]
  binding signal: 6.73 upbm affinity estimate (log intensity, higher = more binding, comparable within an allelic series)

## TTACTCAA
PROP1 [4]
  binding signal: 8.57 upbm affinity estimate (log intensity, higher = more binding, comparable within an allelic series)
PROP1 [5]
  binding signal: 7.91 upbm affinity estimate (log intensity, higher = more binding, comparable within an allelic series)
VAX1 [7]
  binding signal: 9.78 upbm affinity estimate (log intensity, higher = more binding, comparable within an allelic series)
PROP1 [6]
  binding signal: 7.39 upbm affinity estimate (log intensity, higher = more binding, comparable within an allelic series)
VAX1 [8]
  binding signal: 9.49 upbm affinity estimate (log intensity, higher = more binding, comparable within an allelic series)
VAX1 [9]
  binding signal: 9.35 upbm affinity estimate (log intensity, higher = more binding, comparable within an allelic series)

## AATCTATA
PROP1 [4]
  binding signal: 8.79 upbm affinity estimate (log intensity, higher = more binding, comparable within an allelic series)
PROP1 [5]
  binding signal: 8.14 upbm affinity estimate (log intensity, higher = more binding, comparable within an allelic series)
PROP1 [6]
  binding signal: 7.56 upbm affinity estimate (log intensity, higher = more binding, comparable within an allelic series)

## GGTTGTTA
ALX3 [3]
  binding signal: 9.57 upbm affinity estimate (log intensity, higher = more binding, comparable within an allelic series)
ALX3 [10]
  binding signal: 8.28 upbm affinity estimate (log intensity, higher = more binding, comparable within an allelic series)

## GTGCGCCA
PROP1 [4]
  binding signal: 6.79 upbm affinity estimate (log intensity, higher = more binding, comparable within an allelic series)
PROP1 [5]
  binding signal: 6.83 upbm affinity estimate (log intensity, higher = more binding, comparable within an allelic series)
PROP1 [6]
  binding signal: 6.75 upbm affinity estimate (log intensity, higher = more binding, comparable within an allelic series)

## GACGACAA
PROP1 [4]
  binding signal: 7.4 upbm affinity estimate (log intensity, higher = more binding, comparable within an allelic series)

## AAAAATAA
ALX3 [3]
  binding signal: 9.76 upbm affinity estimate (log intensity, higher = more binding, comparable within an allelic series)

## AGTTAGAG
PROP1 [4]
  binding signal: 7.87 upbm affinity estimate (log intensity, higher = more binding, comparable within an allelic series)

## AATAGTCC
PROP1 [4]
  binding signal: 8.13 upbm affinity estimate (log intensity, higher = more binding, comparable within an allelic series)
